# Screening results deposited in PubChem by The Scripps Research Institute Molecular Screening Center.
# NR5A2 inv ag = suppresses constitutive activity of human LRH-1. inhibition, % at 3.6 µM. O00482. HEK293T StAR-luciferase reporter, LRH-1 transfected, 24 h. actives 0.13% (n = 360,000). AID 602396;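 active = inhibition above the mean inhibition of all tested compounds plus 3 SD, cut at about 73% in these data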;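 also: 0% = DMSO wells and 100% = reporter-only cells lacking LRH-1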
# COUP-TFII inh = NR2F2 (human) inhibition, primary screen | actives 0.7% (n = 370,000) | inhibition, % at 8.6 µM | AID 686940 | P24468 | HEK293T NGFI-A luciferase reporter, luminescence;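 active = inhibition above a per-plate cutoff, mean inhibition of test wells between control levels plus 3 SD, cut at about 38% in these data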;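 also: cells cotransfected with COUP-TFII expression vector driving the NGFI-A reporter; 0% = median of COUP-TF2 test wells and 100% = reporter-only cells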
# SRC1 inh = human NCOA1 inhibition. Q15788. HEK293 GAL4-SRC1 luciferase reporter, luminescence. inhibition, % at 3.6 µM. actives 0.12% (n = 360,000). AID 588354;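 active = inhibition above the campaign mean plus 3 SD, with each screening campaign given its own cutoff, cut at about 60% in these data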;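 also: 0% = DMSO treated cells and 100% = gossypol at 36 µM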
# GalR3 antagonist = blocks the human galanin receptor 3; AID 651719; inhibition, % at 3 µM; actives 0.44% (n = 360,000); O60755; HEK293 GalR3-CNG cAMP membrane potential fluorescence; galR3 body fused to GalR1 C-terminus;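 active = inhibition above the screen-wide average plus 3 SD, cut at about 13% in these data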;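 also: forskolin and galanin both at EC90 stimulate the cells; cAMP rise reported by CNG channel membrane potential dye signal; 0% = forskolin plus galanin with DMSO and 100% = forskolin alone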
# SRC2 inh = human SRC2 (NCOA2) inhibition; Q15596; actives 0.17% (n = 370,000); HEK293 GAL4-SRC2 luciferase reporter, luminescence; inhibition, % at 9 µM;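 active = inhibition above the mean inhibition of all tested compounds plus 3 SD, set per campaign, cut at about 52% in these data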;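 also: 0% = DMSO treated cells and 100% = cells given Gossypol at 36 µM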
# Target sequence (Q15596 whole entry, looked up, the tested form may be a part): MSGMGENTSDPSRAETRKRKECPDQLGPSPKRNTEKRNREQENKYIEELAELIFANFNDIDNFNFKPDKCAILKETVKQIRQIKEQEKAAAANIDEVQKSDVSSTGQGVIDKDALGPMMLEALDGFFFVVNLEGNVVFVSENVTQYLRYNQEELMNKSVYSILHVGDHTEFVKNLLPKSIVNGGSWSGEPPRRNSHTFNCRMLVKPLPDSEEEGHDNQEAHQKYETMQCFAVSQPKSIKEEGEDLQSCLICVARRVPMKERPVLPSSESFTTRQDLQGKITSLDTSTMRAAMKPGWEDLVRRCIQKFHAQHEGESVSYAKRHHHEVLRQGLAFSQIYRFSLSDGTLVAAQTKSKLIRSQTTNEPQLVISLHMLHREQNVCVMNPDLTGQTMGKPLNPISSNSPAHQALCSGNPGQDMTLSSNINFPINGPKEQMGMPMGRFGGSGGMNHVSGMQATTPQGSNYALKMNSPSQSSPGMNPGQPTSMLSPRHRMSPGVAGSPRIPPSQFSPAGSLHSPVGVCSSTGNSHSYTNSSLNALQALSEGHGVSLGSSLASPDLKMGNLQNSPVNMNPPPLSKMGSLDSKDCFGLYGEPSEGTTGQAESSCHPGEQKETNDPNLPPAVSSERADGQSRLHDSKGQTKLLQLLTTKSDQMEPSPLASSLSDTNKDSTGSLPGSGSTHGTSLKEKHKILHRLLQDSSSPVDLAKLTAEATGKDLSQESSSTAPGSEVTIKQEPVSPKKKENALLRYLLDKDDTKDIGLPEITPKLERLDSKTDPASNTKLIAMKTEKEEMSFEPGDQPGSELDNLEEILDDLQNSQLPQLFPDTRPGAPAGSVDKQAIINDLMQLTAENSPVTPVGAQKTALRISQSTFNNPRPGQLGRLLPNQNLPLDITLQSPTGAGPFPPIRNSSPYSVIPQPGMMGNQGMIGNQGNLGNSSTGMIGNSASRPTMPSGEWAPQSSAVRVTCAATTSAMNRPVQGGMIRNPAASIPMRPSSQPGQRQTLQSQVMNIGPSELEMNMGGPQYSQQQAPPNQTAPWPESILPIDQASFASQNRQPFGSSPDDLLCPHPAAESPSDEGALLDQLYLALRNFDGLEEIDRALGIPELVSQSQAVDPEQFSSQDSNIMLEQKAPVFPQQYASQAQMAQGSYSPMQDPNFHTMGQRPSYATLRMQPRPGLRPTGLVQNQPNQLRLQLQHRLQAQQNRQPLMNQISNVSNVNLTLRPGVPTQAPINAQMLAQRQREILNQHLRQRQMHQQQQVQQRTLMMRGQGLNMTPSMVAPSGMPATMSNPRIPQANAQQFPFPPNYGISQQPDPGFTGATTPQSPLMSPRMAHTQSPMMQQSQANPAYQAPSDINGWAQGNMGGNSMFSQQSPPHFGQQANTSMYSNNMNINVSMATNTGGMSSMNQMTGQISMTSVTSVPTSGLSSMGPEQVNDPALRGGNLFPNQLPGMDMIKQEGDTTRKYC
# SRC3 inh = human NCOA3 inhibition; AID 588352; HEK293 GAL4-SRC3 luciferase reporter, luminescence; actives 0.17% (n = 360,000); inhibition, % at 3.6 µM; Q9Y6Q9;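 active = inhibition above a per-campaign cutoff, the mean of all compounds plus 3 SD, cut at about 60% in these data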;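 also: 0% = DMSO-treated cells and 100% = gossypol-treated cells at 36 µM; higher means less SRC3-driven luciferase light from the GAL4 reporter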
# VP16 Luc counter = inhibits VP16 reporter, flagging COUP-TFII antagonist hits; actives 25% (n = 2,500); shares compounds with COUP-TFII inh; inhibition, % at 8.5 µM; HEK293 Gal4-VP16 luciferase reporter, luminescence; in the data active = inhibition above about 13%
# NR2F2 inh conf = confirmation of human COUP-TFII (NR2F2) inhibitors; shares compounds with COUP-TFII inh; HEK293 NGFI-A luciferase reporter, luminescence; inhibition, % at 8.5 µM; actives 45% (n = 2,500); AID 687008;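 active = mean inhibition over three repeats above a set limit taken from the earlier primary screen, cut at about 38% in these data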;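 also: 100% = cells given the luciferase reporter alone without the COUP-TF2 vector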
# Active calls of the source: *; i = inactive; / = no result given. A selection: hits, their analogues and other compounds. The true share with any hit is near 1.1%.
SMILES,NR5A2 inv ag,COUP-TFII inh,SRC1 inh,GalR3 antagonist,SRC2 inh,SRC3 inh,VP16 Luc counter,NR2F2 inh conf
COc1ccc(C(=O)C2CCN(c3ncnc4sccc34)CC2)cc1,/,76.2*,/,/,/,/,4.5,68.3*
CC(C)(C)c1ccc(C(=O)NCCCn2ccnc2)cc1,10.8,-13.0,-27.4,-3.2,-0.2,10.8,/,/
C[N+](C)(C)CCC(=O)N1C/C(=C/c2ccccc2)C(=O)/C(=C\c2ccccc2)C1,-8.3,71.8*,-14.8,2.9,5.6,15.8,21.7*,29.2
CCOc1c(Br)cc(CNc2ccc3c(c2)OCCO3)cc1OC,54.7,-5.8,34.6,-1.4,39.8,56.4,/,/
COc1ccc(CC(=O)NCc2cccc(CNC(=O)Cc3ccc(OC)c(OC)c3)c2)cc1OC,1.8,-5.7,-22.2,-8.8,-11.1,5.1,/,/
O=C(Nc1ccc(NC(=O)c2ccco2)nc1)c1ccco1,-104.1,-45.0,-75.4,-2.7,-4.0,-45.5,/,/
CCc1ccc(-c2nc(CN3CCC(C(=O)N4CCN(c5ccccc5)CC4)CC3)c(C)o2)cc1,6.2,42.3*,-6.9,-6.7,2.5,-0.9,6.4,15.5
O=C(Oc1coc(CSc2ncccn2)cc1=O)c1ccc([N+](=O)[O-])cc1,/,11.8,/,/,/,/,/,/
Cc1nc2cc(N3CCN(C)CC3)c(NC(=O)Cc3ccccc3)cc2c(=O)n1Cc1ccccc1,20.5,48.8*,28.6,5.5,46.1,44.8,-0.7,15.3
COc1ccc(NS(=O)(=O)c2cccc(C(=O)OCC(=O)N3CCN(c4ccc(OC)cc4)CC3)c2)cc1,3.1,39.4*,1.0,0.9,7.6,12.2,-8.8,15.0
COc1ccc(-n2c(-c3ccc(Br)cc3)c[n+]3c2CCc2ccccc2-3)cc1,64.6,38.1*,4.7,-6.0,17.4,46.8,20.9*,30.9
Cc1cccc(C(=O)O/N=C(\N)c2ccccn2)c1,-6.6,47.4*,-20.6,-7.9,47.8,-43.9,-172.8,-110.8
C[C@@H]1ON(C)[C@H]2C[C@H]3c4cc(-c5cccc(Cl)c5)ccc4CCN3C[C@@H]12,/,5.5,/,-4.0,-7.7,/,/,/
Cc1cccc(Cl)c1NC(=O)N1CCN(c2ccnc3cc(Cl)ccc23)CC1,0.2,0.9,18.9,-8.7,-8.9,25.2,/,/
COC1=C[C@H](C(=O)NC2CCN(Cc3ccccc3)CC2)[C@H](C)[C@@H](c2ccccc2)CC1=O,/,6.6,/,/,10.0,/,/,/
COc1ccc(CNC(=O)CNC(=O)[C@@H]2Cc3ccccc3CN2)cc1,-4.3,-16.4,14.6,-7.8,7.1,-24.6,/,/
COc1cccc(-c2ccc3c(c2)[C@@H]2C[C@H]4[C@@H](CN2CC3)[C@H](C)ON4C)c1,/,-14.7,/,-4.2,-17.2,/,/,/
O=S(=O)(NCc1ccncc1)c1ccc(F)c(F)c1,6.1,32.3,15.2,-8.7,24.9,28.5,/,/
O=C(NCc1cccc(Cl)c1)c1cccc(OC2CCN(C(=O)C3CC3)CC2)c1,14.4,56.2*,-0.6,-0.9,19.6,8.5,-4.3,31.6
Cc1nc(-c2ccc3c(c2)OCCCO3)cs1,-109.0,-39.9,-100.2,-1.8,-20.2,-62.9,/,/
COc1ccc(N2CCN(S(=O)(=O)c3ccc4c(c3)NC(=O)C(C)S4)CC2)cc1 (stereo unspecified),9.8,41.6*,5.7,11.6,20.2,3.8,-7.8,10.9
C=CC(=O)N1C/C(=C/c2ccc(F)cc2)C(=O)/C(=C\c2ccc(F)cc2)C1,60.2,105.7*,i,-2.1,96.0*,-200.9,86.3*,104.1*
O=C(CSc1nc2ccccc2s1)N/N=C/c1ccccc1C(=O)O,23.8,42.7*,-5.5,1.1,22.4,17.0,-5.1,16.7
Clc1ccc(Cn2ncc3c(N4CCCCC4)ncnc32)cc1,-1.7,2.4,-4.9,-0.8,-18.5,14.0,/,/
COc1ccc(C(=O)Nc2ccc(C)cn2)c(OC)c1,-30.9,54.9*,-7.7,-5.3,56.4*,38.0,13.8*,28.4
SMILES,NR5A2 inv ag,COUP-TFII inh,SRC1 inh,GalR3 antagonist,SRC2 inh,SRC3 inh,VP16 Luc counter,NR2F2 inh conf
CCOc1ccc(OCc2ccc(C(=O)NN=Cc3ccc[nH]3)cc2)cc1,85.9*,73.0*,-4.8,56.5*,-27.9,53.2,-4.5,70.5*
Cn1cc(C2(c3c[nH]c4ccccc34)CCN(C(=O)OC(C)(C)C)CC2)c2ccccc21,/,-5.9,/,/,-9.3,/,/,/
S=C(Nc1ccccc1)Nc1ccccn1,-8.0,0.7,-10.8,-7.9,-14.9,-32.4,/,/
Cc1cc(N2CCN(C/C=C/c3ccccc3)CC2)n2ncnc2n1,20.9,39.8*,-1.8,-1.7,-22.0,24.1,-4.0,14.9
CCCCN(C)C(=O)c1cn(C(C)c2ccccc2)nn1 (stereo unspecified),/,-7.5,/,/,-18.2,/,/,/
CC[n+]1c(/C=C/c2ccc(OC)c(OC)c2)ccc2ccccc21,-131.2,-39.9,-101.0,-10.2,-124.0,-94.4,/,/
CCCCN1C=CC(=C2C(=O)c3ccccc3C2=O)C=C1,-8.9,79.8*,43.6,-0.6,75.7*,59.8,66.8*,67.0*
Cc1ccc(-c2csc(=Nc3cccnc3)n2CCCN2CCCC2=O)cc1C,1.4,-8.9,7.2,-1.6,-10.5,14.3,/,/
O=C(Nc1nccs1)C1CCN(S(=O)(=O)c2cccs2)CC1,9.5,11.3,-3.1,-3.5,4.4,6.2,/,/
Cn1nc(C(C)(C)C)cc1C(=O)N1CCCCC1c1cc(C(=O)Nc2ccc(F)c(Cl)c2)no1 (stereo unspecified),14.9,41.0*,14.4,-7.0,-25.3,26.8,2.8,13.4
COC(=O)CCN(Cc1cccc(OC)c1OC)S(=O)(=O)c1ccccc1Br,/,-9.4,/,-6.7,2.5,/,/,/
CCc1ccc(-c2cn3nc(C)c(C)nc3n2)cc1,-52.3,47.0*,-29.7,-2.5,59.2*,-20.0,-42.1,-12.8
COc1ccccc1CNC(=O)NCCCN1CCN(c2ccc(F)cc2)CC1,/,23.9,/,/,13.9,/,/,/
